# Results as given in PubChem BioAssay AID504332 (National Center for Advancing Translational Sciences (NCATS), 2011).
# Hit rate of the full screen: of about 350,000 compounds, about 31,000 (8.9%) were called active. About 15% were inconclusive and are not listed. The sample holds actives, similar compounds and a random draw of the others, so the mix is not that of the screen. The call rests on the fitted dose curve; in most records, active means well fitted inhibition curve with a large enough effect; inconclusive means small, poorly fitted or top-dose-only effect; inactive means no such curve, though single readings can be large or run the other way.
# Target: Histone-lysine N-methyltransferase EHMT2 (Homo sapiens) (UniProt Q96KQ7)
# Test: qHTS Assay for Inhibitors of Histone Lysine Methyltransferase G9a; further: nearly all actives have a fitted effect of over 75% in size
# Details: G9a H3K9 monomethylation, AlphaScreen, 2 h; series mostly up to 59 µM; activity, negative = inhibition: at the top concentration
# In short: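 Chemiluminescent proximity detection of H3K9 monomethylation, read after 10 min bead incubation in the dark. Reaction: 20 nM G9a, 500 nM biotin-H3K9 peptide, 20 uM SAM cofactor, 2 h, room temperature, following 15 min enzyme-compound preincubation.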
# On the % scale 0 is the no-effect control and ±100 the full control effect; potency means the concentration at half of the fitted maximal effect.
# Sequence of Histone-lysine N-methyltransferase EHMT2 (Homo sapiens) (Q96KQ7 913-1193 limits assumed): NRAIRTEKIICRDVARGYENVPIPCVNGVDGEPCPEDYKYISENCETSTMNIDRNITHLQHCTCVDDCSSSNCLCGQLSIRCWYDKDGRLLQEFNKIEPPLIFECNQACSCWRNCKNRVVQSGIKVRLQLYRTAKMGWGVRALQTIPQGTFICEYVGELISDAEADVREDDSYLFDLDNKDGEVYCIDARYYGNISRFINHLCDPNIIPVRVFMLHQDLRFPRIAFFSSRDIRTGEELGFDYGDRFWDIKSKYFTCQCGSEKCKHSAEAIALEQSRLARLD
Structure (SMILES),"activity, negative = inhibition",Potency
CCOc1ccc(NC(=O)C2CCN(S(=O)(=O)c3cc(-c4noc(C)n4)ccc3C)CC2)cc1,12.1% (inactive),
Cn1c(=O)c2c(ncn2CC(=O)Nc2cccc(C(F)(F)F)c2)n(C)c1=O,27.9% (inactive),
Cc1ccc(C)c(NC(=O)CSC2=Nc3ccccc3N=C(c3ccc(F)cc3)C2)c1,5.92% (inactive),
O=C(CN1c2ccccc2S(=O)(=O)c2ccccc21)Nc1cccc(C(F)(F)F)c1,-10.5% (inactive),
CCN(CC)S(=O)(=O)c1ccc2[nH]c(=O)cc(C(=O)N(C)C3CCS(=O)(=O)C3)c2c1 (configuration not stated),-11.9% (inactive),
CCOc1ccc(N2CC(c3nc4ccccc4n3CCOc3ccc(OC)cc3)CC2=O)cc1 (configuration not stated),-48.9% (inactive),
O=C(c1cccs1)c1cn(CCOc2ccc(Cl)cc2)c2ccccc12,-2.07% (inactive),
COc1ccccc1-c1nc(SC)n[nH]1,-11.3% [at 102 µM] (inactive),
COc1ccc(-c2nn3c(-c4ccccc4)nnc3s2)cc1OC,,35.5 µM (active)
Cc1ccc(CNC(=O)CC(NC(=O)c2ccccc2)c2ccccc2)cc1 (configuration not stated),12.4% [at 12.7 µM] (inactive),
O=Cc1c(NCCCN2CCCC2=O)c2ccccc2[nH]c1=O,20.8% [at 102 µM] (inactive),
CCN(CC)C(=O)c1sc2nc(-c3ccccc3)ccc2c1N,,17.8 µM (active)
O=C(O)CSc1ccc(S(=O)(=O)N2CCCC2)cn1,-37.2% [at 2.33 µM] (inactive),
COc1ccc(CCNC(=O)CCCn2c(=O)c3ccccc3n(Cc3ccc(C)cc3)c2=O)cc1OC,-28% (inactive),
Cc1cccc(N2CCN(C(=O)c3cnc(N4CCCC4)nc3C)CC2)c1C,5.62% [at 12.7 µM] (inactive),
CCN1C(=O)[C@H]2[C@@H](c3ccc(-c4ccc(OC)cc4)cc3)N[C@@](Cc3ccccc3)(C(=O)OC)[C@H]2C1=O,-6.39% [at 2.33 µM] (inactive),
CC(=O)N1c2ccc(S(=O)(=O)N3CCCC(C(=O)NCc4ccc(Cl)cc4)C3)cc2CC1C (configuration not stated),10.1% (inactive),
O=[N+]([O-])c1ccc(S(=O)(=O)Nc2cccc(-c3ccc(N4CCCC4)nn3)c2)cc1,,10 µM (active)
COc1cc(/C=N/O)cc(Br)c1OS(=O)(=O)c1ccc(C)cc1,-31.7% (inactive),
O=C(Nc1cccc2ccccc12)N1CCN(Cc2ccc3c(c2)OCO3)CC1,2.38% [at 12.7 µM] (inactive),
CN1CCN(c2ccc(S(=O)(=O)Nc3ccccc3)cc2[N+](=O)[O-])CC1,-2.72% (inactive),
Cc1ccccc1CNC(=O)C1CCCN(S(=O)(=O)N(C)c2ccc(F)cc2)C1 (configuration not stated),-0.195% (inactive),
COc1ccc(C(=O)Nc2nonc2-c2ccc(OC)c(OC)c2)cc1Cl,1.07% (inactive),
CCCCc1ccc(NC(=S)NCCCN2CCOCC2)cc1,31.4% [at 12.7 µM] (inactive),
Cc1ccccc1OCCSc1nc2ccc(NC(=O)c3ccco3)cc2s1,-0.195% (inactive),

Structure (SMILES),"activity, negative = inhibition",Potency
CS(=O)(=O)c1sc2nc(-c3ccccc3)cc(-c3ccccc3)c2c1N,6.2% (inactive),
CC(C)CNC(=O)COC(=O)/C=C/c1ccccc1[N+](=O)[O-],6.78% (inactive),
Cc1cccc(C(=O)Nc2ccc(Oc3cnccn3)cc2)c1,-1.31% [at 2.33 µM] (inactive),
Cc1cc([N+](=O)[O-])c(N2CCC[C@@H]2C(=O)O)c([N+](=O)[O-])c1,9.82% (inactive),
Cc1ccc(Nc2nc(-c3ccc(O)cc3O)cs2)nc1,,10 µM (active)
CNS(=O)(=O)c1cccc(C(=O)OCCCC(=O)c2ccccc2)c1,-6.99% [at 12.7 µM] (inactive),
CCOc1ccc(OCc2ccc(C(=O)Nc3cccc(C)n3)o2)cc1,,44.7 µM (active)
Cc1ccc(-c2c3c(=O)n(C)c(=O)n(C)c3cn2-c2ccccc2O)cc1,,31.6 µM (active)
Cc1nc2ccc(NC(=O)C3CCCCC3)cc2s1,8.28% [at 12.7 µM] (inactive),
Cc1ccc(CNC(=O)c2cc(-c3ccccc3C)n(CC3CC(c4cccc([N+](=O)[O-])c4)=NO3)n2)cc1 (configuration not stated),-36.4% [at 2.33 µM] (inactive),
COc1ccc(OC)c(CNC(=O)Cn2nc(C)c3c(C)n(-c4ccc(C)cc4)nc3c2=O)c1,18% (inactive),
O=C(CC(=O)N/N=C\c1ccc(F)cc1)NCCc1ccccc1,2.67% [at 0.501 µM] (inactive),
Cc1cccc(Cn2cnc3c(N)c(C)c(C)cc32)c1,,44.7 µM (active)
CCN1CCN(CC(=O)Nc2sc3c(c2C#N)CCC3)CC1,,70.8 µM (active)
O=C(NCCNc1ccccc1[N+](=O)[O-])c1ccccc1F,2.67% (inactive),
O=C(OCN1C(=O)c2ccccc2C1=O)/C(=C\c1ccco1)NC(=O)c1ccccc1,-8.62% (inactive),
CCc1ccc(NC(=O)N2CCN(c3ccccc3)CC2)cc1,-6.08% [at 102 µM] (inactive),
O=C(CC(c1cccs1)N1Cc2ccccc2C1=O)Nc1ccc(F)c(F)c1 (configuration not stated),-1.11% (inactive),
CC(C)C(=O)Nc1cccc(C(=O)Nc2ccc3c(c2)OCO3)c1,-5.76% [at 102 µM] (inactive),
O=C(O)C1OC(C(=O)O)C2C1C(F)(F)C2(F)F (configuration not stated),,39.8 µM (active)
CC(=O)O[C@H]1CC[C@@]2(C)[C@@H](CC[C@@H]3[C@@H]2CC[C@]2(C)[C@@H](C(C)(C)O)C[C@@H]32)C1,-7.36% [at 2.33 µM] (inactive),
C/C(=N\Nc1ncc(Cl)cc1Cl)c1cccs1,-2.14% [at 102 µM] (inactive),
CCCN(CCC)C(=O)C(Cc1ccccc1)NS(=O)(=O)c1ccc2c(c1)c(=O)n(C)c(=O)n2C (configuration not stated),-5.06% (inactive),
Cc1ccc(S(=O)(=O)N2CCN(C(=O)c3ccc(-n4cncn4)c([N+](=O)[O-])c3)CC2)cc1,-0.498% [at 12.7 µM] (inactive),
CN(C(=O)CSc1nnc(NC(=O)Nc2ccccc2)s1)c1ccccc1,12.2% (inactive),

Structure (SMILES),"activity, negative = inhibition",Potency
Cc1cccc(NC(=S)NCCc2ccc(F)cc2)c1C,8.37% (inactive),
COc1ccc(CCNC(=O)c2c3c(nc4ccccc24)C(=O)N(C2CCCCC2)C3)cc1OC,9.2% (inactive),
CN(C)C(=O)COC(=O)c1cccc(S(=O)(=O)N2CC3(C)CC2CC(C)(C)C3)c1 (configuration not stated),16.1% (inactive),
COc1ccc(CNC(=O)c2cc3cccc(OC)c3oc2=O)cc1,3.39% (inactive),
Cc1cccc(N2CCN(C(=O)Cn3ncc4c5ccccc5n(C)c4c3=O)CC2C)c1 (configuration not stated),4.42% (inactive),
CCOC(=O)c1cc(C(=O)Nc2ccc(S(=O)(=O)Nc3ccc(OC)cc3)cc2)nn1C,2.94% [at 102 µM] (inactive),
COc1ccccc1C(=O)NC(CCSC)C(=O)NNC(=O)c1ccccc1C (configuration not stated),25.8% [at 0.501 µM] (inactive),
CN(CC(=O)Nc1ccc(F)c(F)c1F)C(=O)Cn1cnc2c1c(=O)n(C)c(=O)n2C,25.9% [at 12.7 µM] (inactive),
COc1ccccc1CNC(=O)C(=O)NCC(c1ccco1)S(=O)(=O)c1ccc(F)cc1 (configuration not stated),-4.12% (inactive),
CCOC(=O)c1ccc(NC(=O)CSc2nc3c([nH]c4ccccc43)c(=O)n2C)cc1,4.03% (inactive),
CCC(CC)c1nnc(NS(=O)(=O)Cc2ccccc2)s1,,5.01 µM (active)
CC(C)c1nnc(NC(=O)C2CC(=O)N(CCc3ccc(F)cc3)C2)s1 (configuration not stated),-20.7% [at 102 µM] (inactive),
Cn1c(=O)c([N+](=O)[O-])c(Oc2ccccc2)c2ccccc21,,39.8 µM (active)
CCOC(=O)c1cc2c(=O)n3ccccc3nc2n(CC2CCCO2)c1=NC(=O)c1ccccc1Br (configuration not stated),7.77% (inactive),
O=C(O)CSC(NC(=O)c1cccnc1)(C(F)(F)F)C(F)(F)F,,14.1 µM (active)
O=C(CCNS(=O)(=O)c1ccccc1C(F)(F)F)Nc1ccncc1,-8.2% [at 12.7 µM] (inactive),
CCCNC(=O)c1ccc(Cn2c(SCC(N)=O)nc3ccccc3c2=O)cc1,2.19% (inactive),
CC(=O)N1CCc2cc(Br)cc(S(=O)(=O)CCC(=O)NCCc3ccc(Cl)cc3)c21,9.87% (inactive),
Cc1nnc(SCc2cc(=O)c3cc(F)ccc3[nH]2)n1C,-1.44% (inactive),
FC(F)(F)C1CCCN(c2nsc3ccccc23)C1 (configuration not stated),,1.12 µM (active)
CCCCN(C(=O)c1ccc(C)o1)c1c(N)n(CCCC)c(=O)[nH]c1=O,4.93% [at 0.501 µM] (inactive),
Cc1ccc(-c2nn(CCC(=O)Nc3ccc(Cl)c(Cl)c3)c(=O)c3ccccc23)cc1,5.97% (inactive),
CC(NC(=O)Nc1cccc([N+](=O)[O-])c1)c1ccc2c(c1)OCO2 (configuration not stated),-49.8% [at 102 µM] (inactive),
Cc1ccc(-c2noc(CSc3nnc(-c4ccc(Cl)cc4)n3C)n2)cc1,1.74% (inactive),
CCOC(=O)C(C)N(c1ccccc1Cl)S(C)(=O)=O (configuration not stated),25.6% [at 12.7 µM] (inactive),

Structure (SMILES),"activity, negative = inhibition",Potency
O=C1c2ccccc2C(=O)N1CCC#Cc1ccc2cc(C3(O)CCCCC3)oc(=O)c2c1,1.05% [at 0.501 µM] (inactive),
CC1CCCC(NC(=O)c2cc(S(=O)(=O)N3CCCCC3)ccc2Cl)C1C (configuration not stated),12.6% [at 12.7 µM] (inactive),
CCOC(=O)C1CCN(C(=O)c2cccc(S(=O)(=O)N(CC)c3ccccc3)c2)CC1,-14.3% [at 12.7 µM] (inactive),
O=C1CSC(=S)N1/N=C/c1ccc(O)c([N+](=O)[O-])c1,,14.1 µM (active)
O=C(Nc1ccc(-c2csc(Nc3cccc(C(F)(F)F)c3)n2)cc1)c1cccc(C(F)(F)F)c1,-6.74% [at 12.7 µM] (inactive),
CCN(C(=O)c1sc2cc(OC)ccc2c1Cl)c1ccccc1,52.3% (inactive),
O=C(NCCN1CCOCC1)c1ccc(/C=C2\Sc3ccccc3N(Cc3ccc(F)cc3)C2=O)cc1,,28.2 µM (active)
COc1ccc(OCC(=O)Nc2cc(C)c(Cl)cc2OC)c([N+](=O)[O-])c1,-4.05% (inactive),
O=C(CN1CCc2ccccc2C1)Nc1cccc(S(=O)(=O)N2CCOCC2)c1,15.7% [at 12.7 µM] (inactive),
CCOc1ccc(CNC(=O)Cn2cc3c(n2)-c2c(oc(C(=O)N4CCCC4)c2C)CC3)cc1,-35.9% (inactive),
COc1ccc([C@H]2CC(=O)C=C(c3ccc(C)cc3)C2)cc1,-2.52% [at 0.501 µM] (inactive),
C=CCNc1nnc(SCC(=O)N2CCCCC2)c2ccccc12,,50.1 µM (active)
CC(C)CC(NS(=O)(=O)c1ccc2c(c1)oc(=O)n2C)C(=O)NCc1ccccc1Cl (configuration not stated),-21.4% (inactive),
COc1ccc(CCNC(=O)c2cnc3sc(N4CCCCCC4)nn3c2=O)cc1OC,11.6% (inactive),
Cc1ccc(-c2csc(NC(=O)Cc3cccs3)n2)cc1C,-13.1% [at 102 µM] (inactive),
Cc1ccc(-c2nc3cccc(C)n3c2Nc2ccc3c(c2)OCCO3)cc1,,12.6 µM (active)
O=C(/C=C/c1ccccc1)c1ccccc1O,,44.7 µM (active)
O=C(CSc1nnc(-c2cccnc2)n1CCc1ccccc1)NCc1ccccc1,16.6% (inactive),
CC(=O)N/C(=C\c1ccccc1)C(=O)OC(C)C(=O)N(C)c1ccccc1 (configuration not stated),7.54% [at 102 µM] (inactive),
CCN1C(=O)[C@@H]2[C@@H](c3ccc(-c4ccccc4)cc3)N3CCCC[C@@]3(C(=O)OC)[C@@H]2C1=O,-6.56% [at 2.33 µM] (inactive),
C[C@H]1[C@H]2c3nc4ccccc4n3C[C@H]1ON2C1CCCCC1,20.1% [at 102 µM] (inactive),
Cc1cc(OCCCN2CCN(Cc3ccccc3)CC2)ccc1[N+](=O)[O-],,8.91 µM (active)
